Biological target: Left-right determination factor 2 (Homo sapiens) (UniProt O00292)
Assay: small molecules binding LEFTY2 protein – biochemical, small-molecule microarray, 635 nm fluorescence scan, primary screen (AID 1110)
Details: higher = more signal

Left-right determination factor 2 (Homo sapiens), sequence (O00292 whole entry, looked up): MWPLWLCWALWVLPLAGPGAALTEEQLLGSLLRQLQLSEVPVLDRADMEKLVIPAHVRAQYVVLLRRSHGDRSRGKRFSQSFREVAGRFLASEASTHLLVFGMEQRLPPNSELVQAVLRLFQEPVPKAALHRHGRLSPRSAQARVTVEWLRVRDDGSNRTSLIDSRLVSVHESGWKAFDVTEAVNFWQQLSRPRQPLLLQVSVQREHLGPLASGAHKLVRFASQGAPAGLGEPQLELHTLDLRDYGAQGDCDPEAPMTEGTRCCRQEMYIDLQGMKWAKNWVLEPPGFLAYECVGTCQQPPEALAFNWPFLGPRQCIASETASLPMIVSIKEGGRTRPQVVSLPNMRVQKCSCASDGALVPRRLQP

Row | SMILES | composite z-score
1 | Cc1ccc(S[C@]2(C(=O)NCC(F)(F)F)CC(=O)N(Cc3cc(C(F)(F)F)cc(C(F)(F)F)c3)[C@@H]2c2ccc(CO)cc2)cc1 | -0.968
2 | COCCOC(=O)N1C(=O)[C@@]2(c3ccccc31)[C@H](c1ccc(O)cc1)N1[C@H](c3ccccc3)[C@H](c3ccccc3)OC(=O)[C@H]1[C@@H]2C(=O)N1CCN(c2ncccn2)CC1 | 0.332
3 | CCCCC(CC)C(O)C1C=CC2C(=O)N(c3ccccc3)C(=O)C2N1Nc1ccccc1F (stereo not given) | -0.285
4 | COC(=O)C/C=C/C[C@]1(O)C(=O)N(C)c2ccccc21 | 0.704
5 | COCCOC(=O)N1C(=O)[C@@]2(c3cc(C#CCCO)ccc31)[C@H](c1ccc(OCCO)cc1)N1[C@H](c3ccccc3)[C@H](c3ccccc3)OC(=O)[C@H]1[C@@H]2C(=O)Nc1nc2ccccc2s1 | 0.95
6 | CC(C)c1ccc(NN2C(C(O)c3ccc(F)cc3)C=CC3C(=O)N(c4ccccc4)C(=O)C32)cc1 (stereo not given) | 0.397
7 | O=C1[C@H]2C=C(I)[C@H](C[C@@H]2OCCOCCO)[C@@]12CO2 | 0.547
8 | COC(=O)[C@@]1(Cc2ccc(F)cc2)[C@H]2c3cc(C(=O)N4CCCC4)n(CCc4c[nH]c5ccccc45)c3C[C@H]2CN1C(=O)c1ccccc1 | 0.304
9 | O=C1OCCC/C=C\[C@H]2OC34C=CCN(c5ccc6ccccc6c5)C(=O)[C@H]3N(CCO)C(=O)[C@@H]4C12 (stereo not given in full) | -1.2
10 | Cc1ccc(S[C@]2(C(=O)O)CC(=O)N(C3CCCCC3)[C@@H]2c2ccc(CO)cc2I)cc1 | -0.326
11 | CCCCC(CC)C(O)C1C=CC2C(=O)N(C)C(=O)C2N1Nc1ccccc1 (stereo not given) | -0.303
12 | N#Cc1ccc(NN2C(C(O)c3ccc(Br)cc3)C=CC3C(=O)N(c4ccccc4)C(=O)C32)cc1 (stereo not given) | 0.503
13 | Oc1ccc2cc[n+](Cc3cc4c(cc3Br)OCO4)cc2c1 | -0.929
14 | Cc1cc(C)c(C(O)C2C=CC3C(=O)N(c4ccccc4)C(=O)C3N2Nc2ccccc2F)c(C)c1 (stereo not given) | -0.636
15 | COCCOC(=O)N1C(=O)[C@@]2(c3cc(C#CC4=CCCCC4)ccc31)[C@H](C(=O)Nc1nc3ccccc3s1)[C@H]1C(=O)O[C@H](c3ccccc3)[C@H](c3ccccc3)N1[C@@H]2c1ccc(O)cc1 | 0.647
16 | COc1ccc([Si](C)(C)[C@H]2[C@H](CC(=O)N(CCO)Cc3ccccc3)O[C@@]3(C(=O)N(C)c4c(Br)cc(C)cc43)[C@@H]2C)cc1 | 1.12
17 | O=C(c1ccccc1)N1C(=O)[C@]2(Cc3ccccc31)N=C(c1ccc(OCCCO)cc1)O[C@@H]2c1ccccc1 | 0.148
18 | COc1ccc(CCNC(=O)[C@@]2(c3ccc([N+](=O)[O-])cc3)CC(=O)N(C3CCCCC3)[C@@H]2c2ccc(CO)cc2)cc1 | -0.197

Row | SMILES | composite z-score
19 | O=C(NCCN1CCOCC1)[C@@H]1c2ccccc2C(=O)N(Cc2ccccc2Cl)[C@H]1c1ccc(CO)cc1 | -0.341
20 | CS(=O)(=O)CCOC(=O)C1=CC(c2ccc(CO)cc2)=CC(C2CC2)N(Cc2sc3ccccc3c2Cl)C=C1C(=O)OCCS(C)(=O)=O (stereo not given) | 0.815
21 | CC1=C2[C@@H](CCc3ccccc3)OB(O)C[C@@H]2[C@@H]2C(=O)N(C)C(=O)[C@@H]2C1 | 0.173
22 | CN1C2C=C(CCCO)C(C3C(=O)N(C(N)=O)C(=O)C32)C1C1CC1 (stereo not given) | -0.645
23 | NCCCCCCNC(=O)[C@@H]1C[C@@H]2C(=O)N[C@@H](CCCCN)C(=O)N2[C@@H]1c1ccc(O)cc1 | 0.642
24 | CC1CC/C=C\[C@H]2OC34C=CCN(C(C)(C)C)C(=O)[C@H]3N(CCCCCO)C(=O)[C@@H]4C2C(=O)O1 (stereo not given in full) | -0.464
25 | Cc1ccc(F)cc1S(=O)(=O)N[C@@H]1CCN(Cc2ccc(Br)cc2)C1 | 0.681
26 | COC(=O)[C@@]1(Cc2ccc(OC)cc2)[C@H]2c3cc(C(=O)N4CCCC4)n(CCO)c3C[C@H]2CN1C(=O)c1ccccc1 | -0.352
27 | CCOC(=O)C[C@H]1[C@H](OC(=O)c2ccccc2-c2ccccc2)[C@@H](NC(=O)c2ccc3ccccc3c2)c2cc(OCCCO)ccc2N1C(=O)c1ccccc1 | 0.596
28 | CCCC1(C(=O)OC)C=C2C(=C(C)C(=O)C2C)CN1 (stereo not given) | -0.569
29 | O=C1C2C=CC(C(O)C3CC=CCC3)N(Nc3ccccc3)C2C(=O)N1c1ccccc1 (stereo not given) | 0.0066
30 | CC(C)N1C(=O)C[C@@](C(=O)NC2CC2)(c2ccc([N+](=O)[O-])cc2)[C@H]1c1ccc(CO)cc1 | -1.15
31 | C=C(C(=O)CC[C@H](OC(=O)c1ccccc1-c1ccccc1C(=O)O)c1cccc(OCCO)c1)C(C)C | -0.103
32 | COC(=O)c1c(CC[C@@H](CO)NC(=O)N[C@@H](C)Cn2cc(-c3ccccn3)nn2)oc(C(C)=O)c1C(=O)OC | 0.328
33 | COCC(=C=CC[C@H](O)c1ccc(CO)o1)CCO | 0.173
34 | COCC(=C=CC[C@H](O)c1ccc(OCCO)cc1)CCO | 0.774
35 | COc1cc(NN2C(C(O)c3ccco3)C=CC3C(=O)N(C)C(=O)C32)cc(OC)c1OC (stereo not given) | 0.173
